Results on eight compounds are retold here after PubChem BioAssay (NCATS).

Records with an inconclusive call do not appear. Calls of active or inactive are those of the source. Calls follow the shape of the full dose curve.
% is scaled to controls: 0 for no effect and ±100 for the full control effect.

The target in this experiment is Nucleoprotein (Lymphocytic choriomeningitis virus (strain Armstrong)) (UniProt P09992). The experiment in a line: qHTS for Inhibitors of the Functional Ribonucleoprotein Complex (vRNP) of Lymphocytic Choriomeningitis Arenaviruses (LCMV): LCMV Primary Screen - GLuc reporter signal (AID 1347086). Also: nearly all actives have a fitted effect of over 70% in size. Conditions: LCMV minigenome vRNP cell assay, Gaussia luciferase reporter; series mostly up to 57.5 µM; activity change, negative = inhibition: at the top concentration. For orientation: qHTS replaces the single test concentration by a dilution series.
Nucleoprotein (Lymphocytic choriomeningitis virus (strain Armstrong)), sequence (P09992 whole entry, looked up): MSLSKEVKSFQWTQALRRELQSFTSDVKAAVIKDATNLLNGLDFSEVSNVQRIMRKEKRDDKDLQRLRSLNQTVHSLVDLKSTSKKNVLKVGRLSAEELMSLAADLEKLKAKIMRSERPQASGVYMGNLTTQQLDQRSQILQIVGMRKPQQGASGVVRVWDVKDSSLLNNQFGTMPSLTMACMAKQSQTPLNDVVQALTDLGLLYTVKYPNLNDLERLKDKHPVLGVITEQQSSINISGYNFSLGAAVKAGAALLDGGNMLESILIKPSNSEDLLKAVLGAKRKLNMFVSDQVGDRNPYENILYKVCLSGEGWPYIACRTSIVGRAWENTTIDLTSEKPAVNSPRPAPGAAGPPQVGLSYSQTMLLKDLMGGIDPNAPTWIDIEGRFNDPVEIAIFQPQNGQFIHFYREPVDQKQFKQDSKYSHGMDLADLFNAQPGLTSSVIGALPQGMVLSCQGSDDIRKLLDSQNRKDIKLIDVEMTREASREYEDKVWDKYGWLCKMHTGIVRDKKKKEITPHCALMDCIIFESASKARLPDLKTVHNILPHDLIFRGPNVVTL
In the case of `Fc1cc(-c2cccc3ncc(-c4cnn(C5CCNCC5)c4)nc23)cc(F)c1CN1CCOCC1`, the “activity change, negative = inhibition” value was -15.5% (inactive).

Consider `N#Cc1ccc(COC[C@H]2O[C@@H](n3c(NCc4ccc(Cl)c(Cl)c4)nc4c(N)ncnc43)[C@@H](O)[C@@H]2O)cc1`, for which the “activity change, negative = inhibition” value is -14.3% (inactive).

As to `O=c1[nH]nc(Sc2ncc([N+](=O)[O-])s2)n1-c1ccc2c(c1)OCCO2`, the “activity change, negative = inhibition” value was -6.8% (inactive).

As for `O=S(=O)(N=Cc1c(O)ccc2ccccc12)c1cccs1`, the “activity change, negative = inhibition” value is 37.1% (inactive).

Turning to `CC(C)OC(=O)C1=CN(C(=O)c2ccc(F)c(F)c2)CC(C)(C)c2c1[nH]c1ccccc21`, the “activity change, negative = inhibition” value is -32.7% (inactive).

Regarding `CCN(CC)c1ccc(C(=C2C=CC(=[N+](CC)CC)C=C2)c2cc(S(=O)(=O)O)ccc2S(=O)(=O)[O-])cc1`, the “activity change, negative = inhibition” value is 4.71% (inactive).

With `COc1ccc(N(C(=O)Oc2c(C)cccc2C)c2ccnc(Nc3ccc(N4CCN(C)CC4)cc3)n2)c(OC)c1`, the “activity change, negative = inhibition” value is -75.1% (inactive).

Turning to `CNC(=O)c1cc(Oc2ccc(NC(=O)Nc3ccc(Cl)c(C(F)(F)F)c3)c(F)c2)ccn1`, the “activity change, negative = inhibition” value is -19.6% (inactive).
